According to PubChem BioAssay (NCI):
About 83,000 compounds went through this panel and 20% of them were active in at least one assay; those are over-represented in the sample as a whole.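 Treatment: one concentration, 48 hours, 96-well format. Scoring: percent growth, with anything below 10 considered active.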 Activity calls are given as the source filed them.

What follows are molecules tested on MALME-3M melanoma (assay: NCI-60 one-dose screen, 48 h (100 = growth as untreated, 0 = no growth, -100 = all killed)). Conditions: 10 µM.

Row | SMILES | growth
1 | COc1ccc2oc(=O)cc(C(c3ccc[nH]3)c3ccc[nH]3)c2c1 | 49.6% (inactive)
2 | CCCN(CCC)CCCNC(=O)c1cc2c(-c3ccc(OC)c(OC)c3)nn(C)c2s1 | 27.6% (inactive)
3 | N#Cc1c(-c2ccccc2)nc(SCC(=O)N2CCOCC2)[nH]c1=O | 92.4% (inactive)
4 | COc1ccc(NC(=O)c2sc3nc4c(cc3c2N)C(O)CCC4)cc1 (stereo unspecified) | 122% (inactive)
5 | COc1cccc2c1O/C(=C\c1ccc([N+](=O)[O-])s1)C2=O | 88.6% (inactive)
6 | N#Cc1cnc2ccc(NCc3cnc[nH]3)cc2c1Nc1ccc(F)c(Cl)c1 | 110% (inactive)
7 | O=C1/C(=C/c2ccc(O)cc2)Oc2ccc(Cl)cc21 | 82.4% (inactive)
8 | Cc1ccc([P+](Cc2ccccc2)(c2ccccc2)c2ccccc2)cc1 | -10.8% (active)
9 | CCOC(=O)c1c(C)n(-c2ccc(Cl)cc2)c2ccc(OC(=O)/C=C/c3ccccc3)cc12 | 72.9% (inactive)
10 | O=C(O)CCCN1C(=O)NC2(C1=O)c1ccccc1-c1ccccc12 | 97.3% (inactive)
11 | Cc1cc(C)c2nc(C)c(C)[n+]([O-])c2c1 | 95.6% (inactive)
12 | CCOC(=O)c1sc(Nc2ncccn2)nc1-c1ccccn1 | 107% (inactive)
13 | COc1ccc(-c2[nH]ncc2/C=C/c2cc(C(F)(F)F)[nH]c(=O)n2)cc1 | 76.1% (inactive)
14 | COc1ccc(-c2nc(-c3nc4ccc(C)cc4[nH]3)c3ccccn23)cc1 | 85.3% (inactive)
15 | CC(Oc1ccc(Cl)cc1)c1ccccc1 (stereo unspecified) | 80.1% (inactive)
16 | CCCCCCCCCCN=C(c1ccc(N(C)C)cc1)c1ccc(N(C)C)cc1 | 62% (inactive)
17 | c1ccc(COCC[P+](c2ccccc2)(c2ccccc2)c2ccccc2)cc1 | 4.01% (active)
18 | COCCOC(=O)NC(=O)Nc1ccc(/C(=N/O)c2ccc(Cl)cc2)cc1 | 90% (inactive)
19 | O=C(O)c1ccc(CNc2ccc(C(=O)CCl)cc2)cc1 | 111% (inactive)

Row | SMILES | growth
20 | CC(C)C[C@H](NC(=O)CCn1ccc2ccccc2c1=O)B(O)O | 38.2% (inactive)
21 | COc1cc(CSc2nc3ccc(Cl)cc3c(=O)n2Cc2ccccc2)cc(OC)c1OC | 38.9% (inactive)
22 | c1ccc(CNc2nc(Nc3ccc(-c4nc5ccccc5[nH]4)cc3)c3cn[nH]c3n2)cc1 | -23.5% (active)
23 | CCCCCCCCCCCC(=O)NCCCN(C)C | 111% (inactive)
24 | CCCc1c(C)nc2scc(-c3ccc(Cl)cc3)n2c1=O | 116% (inactive)
25 | COc1ccc(/C=C2\SC(=S)N(CCCN3CCOCC3)C2=O)c(OC)c1 | 118% (inactive)
26 | CCCCN(CCCC)c1ccc(C(=NC(C)CCCN(CC)CC)c2ccc(N(C)C)cc2)cc1 (stereo unspecified) | -77.9% (active)
27 | CCN(CC)CCOC(=O)c1ccc(N=Nc2ccc(O)c(OC)c2)cc1 | 97% (inactive)
28 | CCc1ccc(-c2nnc(COc3ccc(-c4nc5ccc(C)cc5[nH]4)cc3OC)o2)cc1 | 9.91% (active)
29 | COc1cc(-c2nc3ccc(C)cc3[nH]2)ccc1OCc1nnc(-c2ccc(CC(C)C)cc2)o1 | 98% (inactive)
30 | O=C(Nc1cccc(F)c1)Nc1cccc(Cl)c1 | 84.6% (inactive)
31 | CCCCOCCOCCOCc1cc2c(cc1Br)OCO2 | 94.8% (inactive)
32 | CC(C)(C)c1ccc(OCCCCCCN2CCNCC2)cc1 | 60.6% (inactive)
33 | O/N=C1\CCC2CCCCC2C1 (stereo unspecified) | 98.2% (inactive)
34 | O=c1cc(CSc2nnc(-c3ccccc3)n2-c2ccc(F)cc2)c2ccc3ccccc3c2o1 | 97% (inactive)
35 | CC(C)C[C@H](NC(=O)Cn1ccc2ccccc2c1=O)B(O)O | 39.6% (inactive)
36 | COc1ccc(-c2nc(-c3nc4ccc(OC)cc4[nH]3)c3ccccn23)cc1 | 104% (inactive)
37 | CCn1nc(-c2ccccn2)c2cccnc2c1=S | 68.4% (inactive)
38 | CNC(=O)c1cc(Oc2ccc(NC(=O)Nc3ccc(Cl)c(OC(C)C)c3)c(F)c2)ccn1 | 38.3% (inactive)

Each molecule was assayed on MDA-MB-231 breast in the same assay as above. Conditions: 10 µM.

Row | SMILES | growth
39 | COc1ccc2oc(=O)cc(C(c3ccc[nH]3)c3ccc[nH]3)c2c1 | 13.2% (inactive)
40 | CCCN(CCC)CCCNC(=O)c1cc2c(-c3ccc(OC)c(OC)c3)nn(C)c2s1 | 21.8% (inactive)
41 | N#Cc1c(-c2ccccc2)nc(SCC(=O)N2CCOCC2)[nH]c1=O | 114% (inactive)
42 | COc1ccc(NC(=O)c2sc3nc4c(cc3c2N)C(O)CCC4)cc1 (stereo unspecified) | 116% (inactive)
43 | COc1cccc2c1O/C(=C\c1ccc([N+](=O)[O-])s1)C2=O | 55.4% (inactive)
44 | N#Cc1cnc2ccc(NCc3cnc[nH]3)cc2c1Nc1ccc(F)c(Cl)c1 | 78% (inactive)
45 | O=C1/C(=C/c2ccc(O)cc2)Oc2ccc(Cl)cc21 | 60.1% (inactive)
46 | Cc1ccc([P+](Cc2ccccc2)(c2ccccc2)c2ccccc2)cc1 | 17.8% (inactive)
47 | CCOC(=O)c1c(C)n(-c2ccc(Cl)cc2)c2ccc(OC(=O)/C=C/c3ccccc3)cc12 | 63.4% (inactive)
48 | O=C(O)CCCN1C(=O)NC2(C1=O)c1ccccc1-c1ccccc12 | 107% (inactive)
49 | Cc1cc(C)c2nc(C)c(C)[n+]([O-])c2c1 | 118% (inactive)
50 | CCOC(=O)c1sc(Nc2ncccn2)nc1-c1ccccn1 | 86.7% (inactive)
51 | COc1ccc(-c2[nH]ncc2/C=C/c2cc(C(F)(F)F)[nH]c(=O)n2)cc1 | 103% (inactive)
52 | COc1ccc(-c2nc(-c3nc4ccc(C)cc4[nH]3)c3ccccn23)cc1 | 32.9% (inactive)
53 | CC(Oc1ccc(Cl)cc1)c1ccccc1 (stereo unspecified) | 105% (inactive)
54 | CCCCCCCCCCN=C(c1ccc(N(C)C)cc1)c1ccc(N(C)C)cc1 | 49.5% (inactive)
55 | c1ccc(COCC[P+](c2ccccc2)(c2ccccc2)c2ccccc2)cc1 | 5.14% (active)
56 | COCCOC(=O)NC(=O)Nc1ccc(/C(=N/O)c2ccc(Cl)cc2)cc1 | 12.8% (inactive)
57 | O=C(O)c1ccc(CNc2ccc(C(=O)CCl)cc2)cc1 | 104% (inactive)

Row | SMILES | growth
58 | CC(C)C[C@H](NC(=O)CCn1ccc2ccccc2c1=O)B(O)O | 53.8% (inactive)
59 | COc1cc(CSc2nc3ccc(Cl)cc3c(=O)n2Cc2ccccc2)cc(OC)c1OC | 38.8% (inactive)
60 | c1ccc(CNc2nc(Nc3ccc(-c4nc5ccccc5[nH]4)cc3)c3cn[nH]c3n2)cc1 | -11.1% (active)
61 | CCCCCCCCCCCC(=O)NCCCN(C)C | 79.1% (inactive)
62 | CCCc1c(C)nc2scc(-c3ccc(Cl)cc3)n2c1=O | 109% (inactive)
63 | COc1ccc(/C=C2\SC(=S)N(CCCN3CCOCC3)C2=O)c(OC)c1 | 96.9% (inactive)
64 | CCCCN(CCCC)c1ccc(C(=NC(C)CCCN(CC)CC)c2ccc(N(C)C)cc2)cc1 (stereo unspecified) | -79.4% (active)
65 | CCN(CC)CCOC(=O)c1ccc(N=Nc2ccc(O)c(OC)c2)cc1 | 110% (inactive)
66 | CCc1ccc(-c2nnc(COc3ccc(-c4nc5ccc(C)cc5[nH]4)cc3OC)o2)cc1 | 9.26% (active)
67 | COc1cc(-c2nc3ccc(C)cc3[nH]2)ccc1OCc1nnc(-c2ccc(CC(C)C)cc2)o1 | 88.9% (inactive)
68 | O=C(Nc1cccc(F)c1)Nc1cccc(Cl)c1 | 80.7% (inactive)
69 | CCCCOCCOCCOCc1cc2c(cc1Br)OCO2 | 97.1% (inactive)
70 | CC(C)(C)c1ccc(OCCCCCCN2CCNCC2)cc1 | 36.4% (inactive)
71 | O/N=C1\CCC2CCCCC2C1 (stereo unspecified) | 114% (inactive)
72 | O=c1cc(CSc2nnc(-c3ccccc3)n2-c2ccc(F)cc2)c2ccc3ccccc3c2o1 | 91.1% (inactive)
73 | CC(C)C[C@H](NC(=O)Cn1ccc2ccccc2c1=O)B(O)O | 88% (inactive)
74 | COc1ccc(-c2nc(-c3nc4ccc(OC)cc4[nH]3)c3ccccn23)cc1 | 83% (inactive)
75 | CCn1nc(-c2ccccn2)c2cccnc2c1=S | 53.3% (inactive)
76 | CNC(=O)c1cc(Oc2ccc(NC(=O)Nc3ccc(Cl)c(OC(C)C)c3)c(F)c2)ccn1 | 59.4% (inactive)
